The values below come from article PMC12820563, “FoxP3 forms a head-to-head dimer in vivo and stabilizes its multimerization on adjacent microsatellites”.

Over roughly 16,000 sequences, “rpm ratio (pull-down/input)” has its median near 0.5; the highest 2% begin near 5.5. The sample as a whole holds a higher share of the highest values than the screen did.

This assay addresses T1, MBP-FoxP3dN (Mus musculus, UniProt Q99JB6 188-423).
T1 sequence: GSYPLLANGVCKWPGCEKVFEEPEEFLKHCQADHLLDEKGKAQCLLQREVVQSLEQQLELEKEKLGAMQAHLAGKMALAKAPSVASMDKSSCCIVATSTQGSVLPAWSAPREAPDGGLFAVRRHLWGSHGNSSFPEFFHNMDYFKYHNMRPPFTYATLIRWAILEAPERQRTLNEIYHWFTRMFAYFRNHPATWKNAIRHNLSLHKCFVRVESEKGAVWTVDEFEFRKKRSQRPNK
Description: PD-seq (MBP pull-down with sequencing); 20 mM Tris-HCl pH 7.5, 100 mM NaCl, 1.5 mM MgCl2, 0.4 uM protein, 0.1 uM dsDNA library, 30 min, room temperature, amylose pull-down; high values mean tight binding. Particulars: protein: recombinant; tags: His6-MBP; chain copies: 2; dsDNA, one strand shown. Put shortly: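 The N-terminus-lacking fragment of mouse FoxP3 or FoxP1 carried a His6-MBP tag and was expressed in E. coli. At 0.4 µM it was incubated with 0.1 µM Klenow-filled degenerate double-stranded DNA library for 30 min at room temperature in Tris pH 7.5 buffer with NaCl and MgCl2, and complexes were caught on amylose resin, washed three times, released with proteinase K, PCR-barcoded and Illumina-sequenced. Binding is reads-per-million enrichment of pull-down over input with replicates pooled.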
For the sequence “GATGATTGTTCTCCCAGCTGATGAATTGAATATGTCGAGTAAACAAATTTTCCTAATCTTTCTGTTCAAGCGCCATCTAC”, the binding signal was 0.689 RPM ratio (pull-down/input). The value for “GATGATTGTTCTCCCAGCTGATGAATTATTATGTTCGAGTAAACAAATTTTCCTAATCTTTCTGTTCAAGCGCCATCTAC” was 1.3 RPM ratio (pull-down/input); that for “GATGATTGTTCTCCCAGCTGATGAATTGCGTATTTCGAGTAAACAAATTTTCCTAATCTTTCTGTTCAAGCGCCATCTAC” was 3.53 RPM ratio (pull-down/input); that for “GATGATTGTTCTCCCAGCTGATGAATTTGATGTATCGAGTAAACAAATTTTCCTAATCTTTCTGTTCAAGCGCCATCTAC” was 4.63 RPM ratio (pull-down/input). Turning to “GATGATTGTTCTCCCAGCTGATGAATTTCTTTTATCGAGTAAACAAATTTTCCTAATCTTTCTGTTCAAGCGCCATCTAC”, the binding signal is 0.545 RPM ratio (pull-down/input). With “GATGATTGTTCTCCCAGCTGATGAATTAGTCTTATCGAGTAAACAAATTTTCCTAATCTTTCTGTTCAAGCGCCATCTAC” the figure was 0.725 RPM ratio (pull-down/input); with “GATGATTGTTCTCCCAGCTGATGAATTGTCCTACTCGAGTAAACAAATTTTCCTAATCTTTCTGTTCAAGCGCCATCTAC”, 0.368 RPM ratio (pull-down/input); with “GATGATTGTTCTCCCAGCTGATGAATTCTATACATCGAGTAAACAAATTTTCCTAATCTTTCTGTTCAAGCGCCATCTAC”, 0.559 RPM ratio (pull-down/input).

“GATGATTGTTCTCCCAGCTGATGAATTTTTATTGTCGAGTAAACAAATTTTCCTAATCTTTCTGTTCAAGCGCCATCTAC”: the binding signal was 0.972 RPM ratio (pull-down/input). Regarding “GATGATTGTTCTCCCAGCTGATGAATTGAGCAGCTCGAGTAAACAAATTTTCCTAATCTTTCTGTTCAAGCGCCATCTAC”, the binding signal was 1.12 RPM ratio (pull-down/input). The value for “GATGATTGTTCTCCCAGCTGATGAATTCTCTGTATCGAGTAAACAAATTTTCCTAATCTTTCTGTTCAAGCGCCATCTAC” was 0.441 RPM ratio (pull-down/input); that for “GATGATTGTTCTCCCAGCTGATGAATTGTCGCATTCGAGTAAACAAATTTTCCTAATCTTTCTGTTCAAGCGCCATCTAC” was 6.14 RPM ratio (pull-down/input). The value for “GATGATTGTTCTCCCAGCTGATGAATTAGCATTTTCGAGTAAACAAATTTTCCTAATCTTTCTGTTCAAGCGCCATCTAC” was 4 RPM ratio (pull-down/input). Consider “GATGATTGTTCTCCCAGCTGATGAATTGGGCATCTCGAGTAAACAAATTTTCCTAATCTTTCTGTTCAAGCGCCATCTAC”, for which the binding signal is 6.41 RPM ratio (pull-down/input). The value for “GATGATTGTTCTCCCAGCTGATGAATTTTGCTTATCGAGTAAACAAATTTTCCTAATCTTTCTGTTCAAGCGCCATCTAC” was 6.46 RPM ratio (pull-down/input); that for “GATGATTGTTCTCCCAGCTGATGAATTCTGCAGCTCGAGTAAACAAATTTTCCTAATCTTTCTGTTCAAGCGCCATCTAC” was 2.66 RPM ratio (pull-down/input); that for “GATGATTGTTCTCCCAGCTGATGAATTGACGCATTCGAGTAAACAAATTTTCCTAATCTTTCTGTTCAAGCGCCATCTAC” was 5.74 RPM ratio (pull-down/input). With “GATGATTGTTCTCCCAGCTGATGAATTGTTTTTGTCGAGTAAACAAATTTTCCTAATCTTTCTGTTCAAGCGCCATCTAC” the figure was 4.16 RPM ratio (pull-down/input). The value for “GATGATTGTTCTCCCAGCTGATGAATTTGGTTGGTCGAGTAAACAAATTTTCCTAATCTTTCTGTTCAAGCGCCATCTAC” was 2.96 RPM ratio (pull-down/input).
